A number with no mark means an inactive call. Records with an inconclusive call do not appear. Where a call stands in place of a potency, no number is given. The source made the active and inactive calls. Calls come from the whole dose curve; as a rule, active = well fitted curve in the direction sought with a large enough effect in the repeat runs; inconclusive = weak or mixed curves; inactive = no such curve, though single readings can be large; an effect the other way counts as inactive or inconclusive.
How the values were obtained:
[1] = Caspase-3/7 induction in HepG2 cells by small molecules, qHTS assay (AID 1346978); note: nearly all actives have a fitted effect of over 15% in size
How it was run: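 Wild-type HepG2 cells (2,000/well) were settled 5 h at 37 C, 5% CO2, then exposed to compounds in DMSO for 17 h. Caspase-3/7 activity was read by luminescence 30 min after adding Caspase-Glo 3/7 reagent at room temperature.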

[2] = Caspase-3/7 induction in CHO-K1 cells by small molecules, qHTS cell viability counter screen (AID 1346979); note: nearly all actives have a fitted effect of over 35% in size; note: potency is the fitted concentration of half-maximal effect
How it was run: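 Following a 5hr settling period, CHO-K1 cells at 1,500 per well received DMSO-dissolved compounds. Cell viability was quantified 16hr later by CellTiter-Fluor fluorescence, measured after 1hr with reagent at 37C.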

[3] = Caspase-3/7 induction in CHO-K1 cells by small molecules, qHTS assay (AID 1346980); note: nearly all actives have a fitted effect of over 15% in size
How it was run: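 Wild-type cells were seeded at 1,500 per well and settled 5 hr at 37 C, 5% CO2, then exposed to DMSO-dissolved compounds for 17 hr. Caspase-Glo 3/7 reagent was added, and luminescence was read after 30min at room temperature.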

[4] = Caspase-3/7 induction in HepG2 cells by small molecules, qHTS cell viability counter screen (AID 1346981); note: nearly all actives have a fitted effect of over 30% in size; note: potency is the fitted concentration of half-maximal effect
How it was run: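 Viability determined by CellTiter-Fluor fluorescence in HepG2 wells also used for the luminescent Caspase-Glo 3/7 read. Compounds were present for 16 hr at 37 C, 5% CO2 before reagent addition.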

[5] = target: Nuclear receptor subfamily 1 group I member 2 (Homo sapiens) (UniProt O75469); experiment: Human pregnane X receptor (PXR) small molecule agonists, qHTS assay (AID 1346982); note: nearly all actives have a fitted effect of over 35% in size; note: potency is the fitted concentration of half-maximal effect
How it was run: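 Compound-induced hPXR transactivation of a CYP3A4 luciferase reporter was scored in HepG2 PXR-Luc cells over 24 hr at 37 C, 5% CO2, by luminescence.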

[6] = target: Cytochrome P450 2D6 (Homo sapiens) (UniProt P10635); experiment: Cytochrome P450 Family 2 Subfamily D Member 6 (CYP2D6) small molecule antagonists: luciferase reporter qHTS assay (AID 1671196); note: nearly all actives have a fitted effect of over 50% in size; note: potency is the fitted concentration of half-maximal effect
How it was run: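 Each well received CYP2D6 with its proluciferin substrate and chemical, sat 10 min, then got NADPH regeneration solution for 1 h at room temperature. Luminescence in RLU served as the activity measure.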

[7] = target: Cytochrome P450 2C19 (Homo sapiens) (UniProt P33261); experiment: Cytochrome P450 Family 2 Subfamily C Member 19 (CYP2C19) small molecule antagonists: luciferase reporter qHTS assay (AID 1671197); note: nearly all actives have a fitted effect of over 65% in size; note: potency is the fitted concentration of half-maximal effect
How it was run: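 First, compounds are pinned into enzyme-substrate mix and held 10 min at room temperature. Second, NADPH regeneration solution is added and plates incubate 1 h at 37C. Third, detection reagent is added and luminescence read after 20 min.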

[8] = target: Cytochrome P450 2C9 (Homo sapiens) (UniProt P11712); experiment: Cytochrome P450 Family 2 Subfamily C Member 9 (CYP2C9) small molecule antagonists: luciferase reporter qHTS assay (AID 1671198); note: nearly all actives have a fitted effect of over 50% in size; note: potency is the fitted concentration of half-maximal effect
How it was run: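 CYP2C9 activity was measured with a P450-Glo proluciferin substrate. Enzyme–substrate mix was held with compound for 10 min at room temperature, then NADPH regeneration solution was added for 1 h at 37C. Luciferin product was read as luminescence.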

Sequence of Cytochrome P450 2D6 (Homo sapiens) (P10635 whole entry, looked up): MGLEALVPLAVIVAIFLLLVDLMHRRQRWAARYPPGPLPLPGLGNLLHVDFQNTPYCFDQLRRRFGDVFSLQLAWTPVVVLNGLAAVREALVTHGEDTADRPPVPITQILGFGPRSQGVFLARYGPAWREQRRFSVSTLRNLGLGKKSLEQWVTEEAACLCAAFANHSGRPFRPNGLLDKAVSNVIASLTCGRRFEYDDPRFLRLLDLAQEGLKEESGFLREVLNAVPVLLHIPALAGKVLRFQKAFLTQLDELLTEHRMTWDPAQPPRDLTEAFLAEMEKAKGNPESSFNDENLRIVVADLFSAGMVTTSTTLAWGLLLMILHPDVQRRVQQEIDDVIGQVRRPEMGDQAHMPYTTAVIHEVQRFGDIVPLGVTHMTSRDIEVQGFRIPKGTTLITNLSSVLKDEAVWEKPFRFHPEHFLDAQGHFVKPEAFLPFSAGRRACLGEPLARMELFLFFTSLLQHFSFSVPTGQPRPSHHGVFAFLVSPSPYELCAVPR
Sequence of Nuclear receptor subfamily 1 group I member 2 (Homo sapiens) (O75469 whole entry, looked up): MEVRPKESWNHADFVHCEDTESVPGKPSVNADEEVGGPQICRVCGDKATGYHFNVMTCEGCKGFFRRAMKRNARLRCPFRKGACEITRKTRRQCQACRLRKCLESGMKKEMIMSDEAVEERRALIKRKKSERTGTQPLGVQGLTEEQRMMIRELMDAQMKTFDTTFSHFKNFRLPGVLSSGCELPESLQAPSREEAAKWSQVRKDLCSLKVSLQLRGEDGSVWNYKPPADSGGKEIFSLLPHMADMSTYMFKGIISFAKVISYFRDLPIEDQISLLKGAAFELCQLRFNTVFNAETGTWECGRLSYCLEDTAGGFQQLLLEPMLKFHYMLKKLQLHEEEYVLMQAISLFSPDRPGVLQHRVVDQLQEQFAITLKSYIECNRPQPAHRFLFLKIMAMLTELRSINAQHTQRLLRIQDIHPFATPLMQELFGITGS
Sequence of Cytochrome P450 2C19 (Homo sapiens) (P33261 whole entry, looked up): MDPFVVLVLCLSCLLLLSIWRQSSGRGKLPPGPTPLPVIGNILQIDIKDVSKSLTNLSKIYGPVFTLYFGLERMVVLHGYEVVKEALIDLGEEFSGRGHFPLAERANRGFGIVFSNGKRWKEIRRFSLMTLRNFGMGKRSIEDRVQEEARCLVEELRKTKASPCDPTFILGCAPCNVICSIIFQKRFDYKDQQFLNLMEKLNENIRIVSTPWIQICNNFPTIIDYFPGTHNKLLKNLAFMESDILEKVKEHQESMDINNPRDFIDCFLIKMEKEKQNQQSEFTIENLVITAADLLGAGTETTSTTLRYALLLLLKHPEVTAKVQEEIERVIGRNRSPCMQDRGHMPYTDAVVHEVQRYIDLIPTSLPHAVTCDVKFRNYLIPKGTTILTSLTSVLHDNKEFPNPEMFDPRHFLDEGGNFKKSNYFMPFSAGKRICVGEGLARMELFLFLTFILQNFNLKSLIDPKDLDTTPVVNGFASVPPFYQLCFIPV
Sequence of Cytochrome P450 2C9 (Homo sapiens) (P11712 whole entry, looked up): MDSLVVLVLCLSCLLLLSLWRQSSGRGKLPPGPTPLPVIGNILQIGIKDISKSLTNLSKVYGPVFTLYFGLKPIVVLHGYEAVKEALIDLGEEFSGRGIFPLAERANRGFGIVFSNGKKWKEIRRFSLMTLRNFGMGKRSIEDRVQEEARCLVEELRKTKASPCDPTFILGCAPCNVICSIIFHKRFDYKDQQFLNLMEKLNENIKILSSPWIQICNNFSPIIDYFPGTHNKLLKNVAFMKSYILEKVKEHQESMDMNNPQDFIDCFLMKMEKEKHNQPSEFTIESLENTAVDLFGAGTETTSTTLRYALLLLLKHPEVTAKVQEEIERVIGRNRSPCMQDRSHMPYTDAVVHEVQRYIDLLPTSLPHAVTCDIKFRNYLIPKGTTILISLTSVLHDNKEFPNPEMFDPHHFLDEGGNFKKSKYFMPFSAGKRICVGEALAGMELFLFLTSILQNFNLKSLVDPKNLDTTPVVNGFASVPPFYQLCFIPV

CCN=C1C=CC(=C(c2ccc(N(CC)CC)cc2)c2ccc(N(CC)CC)cc2)c2ccccc21
Potency [1]: inactive
Potency [2]: 0.963 µM (active)
Potency [3]: inactive
Potency [4]: 8.58 µM (active)
Potency [5]: 0.0242 µM (active)
Potency [6]: 12.6 µM (active)
Potency [7]: 17.7 µM (active)
Potency [8]: 15.8 µM (active)

CCCC(C)CCC(C)=O (stereo unspecified)
Potency [1]: inactive
Potency [2]: inactive
Potency [3]: inactive
Potency [4]: inactive
Potency [5]: inactive
Potency [6]: inactive
Potency [7]: inactive
Potency [8]: inactive

CO[Si](CCC1CCC2OC2C1)(OC)OC (stereo unspecified)
Potency [1]: inactive
Potency [2]: inactive
Potency [3]: inactive
Potency [4]: inactive
Potency [5]: inactive
Potency [6]: inactive
Potency [7]: inactive
Potency [8]: inactive

CCc1c(Br)c(Br)c(Br)c(Br)c1Br
Potency [1]: inactive
Potency [2]: inactive
Potency [3]: inactive
Potency [4]: inactive
Potency [5]: inactive
Potency [6]: inactive
Potency [7]: inactive
Potency [8]: inactive

C/C=C/CO
Potency [1]: inactive
Potency [2]: inactive
Potency [3]: inactive
Potency [4]: inactive
Potency [5]: inactive
Potency [6]: inactive
Potency [7]: inactive
Potency [8]: inactive

CCC(C)c1ccccc1 (stereo unspecified)
Potency [1]: inactive
Potency [2]: inactive
Potency [3]: inactive
Potency [4]: inactive
Potency [5]: inactive
Potency [6]: inactive
Potency [7]: inactive
Potency [8]: inactive

C#CC(O)CCC (stereo unspecified)
Potency [1]: inactive
Potency [2]: inactive
Potency [3]: inactive
Potency [4]: inactive
Potency [5]: inactive
Potency [6]: inactive
Potency [7]: inactive
Potency [8]: inactive

CCOC(=O)CC(C)O (stereo unspecified)
Potency [1]: inactive
Potency [2]: inactive
Potency [3]: inactive
Potency [4]: inactive
Potency [5]: inactive
Potency [6]: inactive
Potency [7]: inactive
Potency [8]: inactive

CC1(C)COCN1
Potency [1]: inactive
Potency [2]: inactive
Potency [3]: inactive
Potency [4]: inactive
Potency [5]: inactive
Potency [6]: inactive
Potency [7]: inactive
Potency [8]: inactive

CCN(CC)c1ccc(N)cc1
Potency [1]: inactive
Potency [2]: 22.3 µM (active)
Potency [3]: inactive
Potency [4]: 25 µM (active)
Potency [5]: inactive
Potency [6]: 13 µM (active)
Potency [7]: 9.18 µM (active)
Potency [8]: 23.1 µM (active)

COc1ccc(C#N)cc1
Potency [1]: inactive
Potency [2]: inactive
Potency [3]: inactive
Potency [4]: inactive
Potency [5]: inactive
Potency [6]: inactive
Potency [7]: inactive
Potency [8]: inactive

CCCCCCCCCC(=O)N(C)C
Potency [1]: inactive
Potency [2]: inactive
Potency [3]: inactive
Potency [4]: inactive
Potency [5]: 62.1 µM (active)
Potency [6]: inactive
Potency [7]: 36.1 µM (active)
Potency [8]: 40.5 µM (active)

CCCCCCCC/C=C\CCCCCCCC(=O)OCCOC(=O)CCCCCCC/C=C\CCCCCCCC
Potency [1]: inactive
Potency [2]: inactive
Potency [3]: inactive
Potency [4]: inactive
Potency [5]: 71.2 µM (active)
Potency [6]: 46.5 µM (active)
Potency [7]: 46.5 µM (active)
Potency [8]: 14.7 µM (active)

O=C(O)Cc1ccc(OCCNC[C@H](O)c2ccccc2)cc1
Potency [1]: inactive
Potency [2]: inactive
Potency [3]: inactive
Potency [4]: inactive
Potency [5]: inactive
Potency [6]: inactive
Potency [7]: inactive
Potency [8]: inactive

Cc1c(C(=O)O)cccc1[N+](=O)[O-]
Potency [1]: inactive
Potency [2]: inactive
Potency [3]: inactive
Potency [4]: inactive
Potency [5]: inactive
Potency [6]: inactive
Potency [7]: inactive
Potency [8]: inactive

O=CC1CC1
Potency [1]: inactive
Potency [2]: inactive
Potency [3]: inactive
Potency [4]: inactive
Potency [5]: inactive
Potency [6]: inactive
Potency [7]: inactive
Potency [8]: inactive

O=c1cccc[nH]1
Potency [1]: inactive
Potency [2]: inactive
Potency [3]: inactive
Potency [4]: inactive
Potency [5]: inactive
Potency [6]: inactive
Potency [7]: inactive
Potency [8]: inactive

CCCCCCCC(C)=O
Potency [1]: inactive
Potency [2]: inactive
Potency [3]: inactive
Potency [4]: inactive
Potency [5]: inactive
Potency [6]: inactive
Potency [7]: inactive
Potency [8]: inactive

CCCCOCC
Potency [1]: inactive
Potency [2]: inactive
Potency [3]: inactive
Potency [4]: inactive
Potency [5]: inactive
Potency [6]: inactive
Potency [7]: inactive
Potency [8]: inactive

CN(C)c1ccc(N=NS(=O)(=O)O)cc1
Potency [1]: inactive
Potency [2]: 33.8 µM (active)
Potency [3]: inactive
Potency [4]: 25 µM (active)
Potency [5]: 21.7 µM (active)
Potency [6]: 7.94 µM (active)
Potency [7]: 0.421 µM (active)
Potency [8]: 5.09 µM (active)

c1ccc2c(c1)CCC2
Potency [1]: inactive
Potency [2]: inactive
Potency [3]: inactive
Potency [4]: inactive
Potency [5]: inactive
Potency [6]: inactive
Potency [7]: inactive
Potency [8]: inactive

C=CC/C=C/C/C=C/C/C=C/C
Potency [1]: inactive
Potency [2]: inactive
Potency [3]: inactive
Potency [4]: inactive
Potency [5]: inactive
Potency [6]: inactive
Potency [7]: inactive
Potency [8]: inactive

CC(O)C#CC(C)O (stereo unspecified)
Potency [1]: inactive
Potency [2]: 27 µM (active)
Potency [3]: inactive
Potency [4]: inactive
Potency [5]: 24.1 µM (active)
Potency [6]: 35.2 µM (active)
Potency [8]: inactive

O=C(O)CCCCCCC(=O)O
Potency [1]: inactive
Potency [2]: inactive
Potency [3]: inactive
Potency [4]: inactive
Potency [5]: inactive
Potency [6]: 35.9 µM (active)
Potency [8]: inactive

O=S(=O)(O)CCCN1CCOCC1
Potency [1]: inactive
Potency [2]: inactive
Potency [3]: inactive
Potency [4]: inactive
Potency [5]: inactive
Potency [6]: inactive
Potency [7]: inactive
Potency [8]: inactive

Clc1cccnc1
Potency [1]: inactive
Potency [2]: inactive
Potency [3]: inactive
Potency [4]: inactive
Potency [5]: inactive
Potency [6]: inactive
Potency [7]: inactive
Potency [8]: inactive

— PubChem BioAssay (Tox21)
